Consider 19 molecules from PubChem BioAssay (EPA / NIEHS).

Structures are written as SMILES. Several values for one entry are separate records, joined by “and”; a condition that tells them apart may be missing. Equal entries are not always repeated. Records with an inconclusive call do not appear. Some compounds were tested as several samples or in several runs, with calls that do not always agree. Activity calls are given as the source filed them. The calls were made as follows, unless noted: active = hit-call score of the fitted dose curve at least 0.9, where 1 is the maximum; inactive = score below 0.9.

The target of experiment [1] is Retinoic acid receptor RXR-alpha (Homo sapiens) (UniProt P19793). The experiment can be described thus: ATG_RXRa_TRANS: Attagene TRANS-FACTORIAL HepG2 Assay for human Retinoid X Receptor alpha (RXRa) (AID 2283012; active = hit-call score of the fitted dose curve at least 0.9, where 1 is the maximum). The method in brief: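 Chimeric NR-GAL4 trans-activation in HepG2, 24 h treatment; reporter transcripts quantified by fluorescence on capillary electrophoresis, analysed for upward change from DMSO.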

For experiment [2], the target named is human Retinoid X Receptor beta (RXRb), RXRB (gene 6257) (UniProt P28702). Description: ATG_RXRb_TRANS: Attagene TRANS-FACTORIAL HepG2 Assay for human Retinoid X Receptor beta (RXRb) (AID 2283013; active = hit-call score of the fitted dose curve at least 0.9, where 1 is the maximum). The gist of the method:
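After a 24 h incubation with test chemical, transfected HepG2 cells carrying NR-Gal4 fusions and GAL4-UAS reporter transcription units yield RNA whose reporter cDNA is FAM-labelled, HpaI-cut and sized by capillary electrophoresis; increases over DMSO are scored.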

Experiment [3] has as its target human Thyroid Receptor alpha (THRa1), THRA (gene 7067) (UniProt P10827). The experiment can be described thus: ATG_THRa1_TRANS: Attagene TRANS-FACTORIAL HepG2 Assay for human Thyroid Receptor alpha (THRa1) (AID 2283014; active = hit-call score of the fitted dose curve at least 0.9, where 1 is the maximum). The method in brief: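 HepG2 cells transiently transfected with chimeric NR-Gal4 and GAL4-UAS reporter units, dosed 24 h. Reporter mRNA quantified by RT-PCR, fluorescent labeling, HpaI digestion and capillary electrophoresis; gain-of-signal fit versus DMSO.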

Read-out in experiment [4]: E-selectin (Homo sapiens) (UniProt P16581)
The experiment can be described thus: BSK_3C_Eselectin: BioMAP Diversity Plus: 3C Assay for Eselectin Biomarker Activity (AID 2283015).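 As to outcome: cell surface E-selectin protein quantified by ELISA 24 h after dosing.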 Particulars: primary human endothelial cells (HUVEC); actives raise or lower the signal. The method in brief: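 Primary human umbilical vein endothelial cells (3C system), read 24 h after compound addition; E-selectin measured by ELISA. Bidirectional curve fitting against DMSO baseline; cytotoxicity by parallel SRB total-protein staining.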

Read-out in experiment [5]: Interleukin-1 alpha (IL1a), IL1A (gene 3552)
The experiment can be described thus: BSK_BE3C_IL1a: BioMAP Diversity Plus: BE3C Assay for Interleukin-1 alpha (IL1a) Biomarker Activity (AID 2283016). The following applies: primary human bronchial epithelial cells; actives raise or lower the signal. The method in brief: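 Measured in human lung primary bronchial epithelial cells: IL-1a by ELISA at 24 h after dosing, with bidirectional fitting against DMSO.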

Read-out in experiment [6]: Monocyte Chemoattractant Protein-1 (MCP1), CCL2 (gene 6347)
The experiment can be described thus: BSK_3C_MCP1: BioMAP Diversity Plus: 3C Assay for Monocyte Chemoattractant Protein-1 (MCP1) Biomarker Activity (AID 2283017). The following applies: primary human endothelial cells (HUVEC); actives raise or lower the signal. The method in brief: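 Human umbilical vein endothelial cells (3C system) exposed to chemicals for 24 h; MCP-1 quantified by ELISA against the DMSO baseline with bidirectional fitting, and parallel SRB staining used to assess cytotoxicity.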

Read-out in experiment [7]: Monocyte Chemoattractant Protein-1 (MCP1), CCL2 (gene 6347)
The experiment can be described thus: BSK_4H_MCP1: BioMAP Diversity Plus: 4H Assay for Monocyte Chemoattractant Protein-1 (MCP1) Biomarker Activity (AID 2283018). Particulars: primary human endothelial cells (HUVEC); actives raise or lower the signal. The method in brief: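 Primary human umbilical vein endothelium is exposed to chemical for 24 h before MCP-1 is assayed by ELISA. Concentration-response fitted bidirectionally relative to DMSO.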

Read-out in experiment [8]: Human Leukocyte Antigen - DR isotype (HLADR), HLA-DRA (gene 3122)
The experiment can be described thus: BSK_3C_HLADR: BioMAP Diversity Plus: 3C Assay for Human Leukocyte Antigen - DR isotype (HLADR) Biomarker Activity (AID 2283019).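 As to outcome: ELISA of cell-surface HLA-DR on HUVEC 24 h after dosing.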 Particulars: primary human endothelial cells (HUVEC); actives raise or lower the signal. The method in brief:
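HUVEC monoculture, HLA-DR measured by ELISA 24 h after chemical dosing. Fitted bidirectionally against DMSO baseline; parallel SRB staining assessed cytotoxicity, with 3C proliferation read by SRB at 48 h.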

Read-out in experiment [9]: Interleukin-8 (IL8), CXCL8 (gene 3576)
Description: BSK_3C_IL8: BioMAP Diversity Plus: 3C Assay for Interleukin-8 (IL8) Biomarker Activity (AID 2283020). Particulars: primary human endothelial cells (HUVEC); actives raise or lower the signal. The method in brief:
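Using DMSO-treated wells as the baseline, bidirectional curve fitting was applied to ELISA-measured IL-8 from human umbilical vein endothelial cultures sampled 24 h after compound addition.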

Read-out in experiment [10]: Monokine induced gamma interferon (MIG), CXCL9 (gene 4283)
Description: BSK_3C_MIG: BioMAP Diversity Plus: 3C Assay for Monokine induced gamma interferon (MIG) Biomarker Activity (AID 2283021).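 As to AC50: MIG protein level measured by immunoassay in the treated endothelial cultures.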 Particulars: primary human endothelial cells (HUVEC); actives raise or lower the signal. The gist of the method:
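ELISA-measured MIG in dosed HUVEC 3C cultures at 24 h, analysed by bidirectional fitting with DMSO defining baseline activity.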

E-selectin (Homo sapiens), sequence (P16581 whole entry, looked up): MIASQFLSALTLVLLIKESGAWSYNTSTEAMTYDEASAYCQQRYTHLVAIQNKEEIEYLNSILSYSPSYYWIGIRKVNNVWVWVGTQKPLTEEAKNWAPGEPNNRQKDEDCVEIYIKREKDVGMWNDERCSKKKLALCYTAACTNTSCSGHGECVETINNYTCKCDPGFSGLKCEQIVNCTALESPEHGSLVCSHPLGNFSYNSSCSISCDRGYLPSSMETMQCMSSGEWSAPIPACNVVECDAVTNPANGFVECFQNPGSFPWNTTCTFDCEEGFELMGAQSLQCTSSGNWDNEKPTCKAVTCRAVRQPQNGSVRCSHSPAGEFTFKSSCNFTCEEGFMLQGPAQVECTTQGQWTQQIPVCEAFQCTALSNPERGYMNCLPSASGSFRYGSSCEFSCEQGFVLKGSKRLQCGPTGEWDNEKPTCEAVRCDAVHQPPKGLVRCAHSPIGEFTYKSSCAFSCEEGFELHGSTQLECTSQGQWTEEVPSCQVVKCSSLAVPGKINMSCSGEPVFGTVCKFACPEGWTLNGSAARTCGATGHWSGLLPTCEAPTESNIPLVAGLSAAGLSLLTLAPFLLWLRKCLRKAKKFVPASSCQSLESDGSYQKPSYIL
human Thyroid Receptor alpha (THRa1), THRA (gene 7067), sequence (P10827 whole entry, looked up, the tested form may be a part): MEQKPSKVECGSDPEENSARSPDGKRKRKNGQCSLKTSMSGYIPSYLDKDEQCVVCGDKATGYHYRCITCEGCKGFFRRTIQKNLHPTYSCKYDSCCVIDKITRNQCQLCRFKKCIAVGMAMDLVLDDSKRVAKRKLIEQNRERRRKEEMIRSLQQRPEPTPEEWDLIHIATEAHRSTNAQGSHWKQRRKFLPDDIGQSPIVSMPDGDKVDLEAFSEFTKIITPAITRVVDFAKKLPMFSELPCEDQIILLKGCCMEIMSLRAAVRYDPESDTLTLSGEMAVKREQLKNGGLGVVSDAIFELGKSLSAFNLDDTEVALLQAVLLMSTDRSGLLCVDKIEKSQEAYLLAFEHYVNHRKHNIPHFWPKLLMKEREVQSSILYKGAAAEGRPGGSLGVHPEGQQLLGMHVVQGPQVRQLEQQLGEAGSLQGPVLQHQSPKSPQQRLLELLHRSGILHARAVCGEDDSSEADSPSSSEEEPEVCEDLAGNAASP
human Retinoid X Receptor beta (RXRb), RXRB (gene 6257), sequence (P28702 whole entry, looked up, the tested form may be a part): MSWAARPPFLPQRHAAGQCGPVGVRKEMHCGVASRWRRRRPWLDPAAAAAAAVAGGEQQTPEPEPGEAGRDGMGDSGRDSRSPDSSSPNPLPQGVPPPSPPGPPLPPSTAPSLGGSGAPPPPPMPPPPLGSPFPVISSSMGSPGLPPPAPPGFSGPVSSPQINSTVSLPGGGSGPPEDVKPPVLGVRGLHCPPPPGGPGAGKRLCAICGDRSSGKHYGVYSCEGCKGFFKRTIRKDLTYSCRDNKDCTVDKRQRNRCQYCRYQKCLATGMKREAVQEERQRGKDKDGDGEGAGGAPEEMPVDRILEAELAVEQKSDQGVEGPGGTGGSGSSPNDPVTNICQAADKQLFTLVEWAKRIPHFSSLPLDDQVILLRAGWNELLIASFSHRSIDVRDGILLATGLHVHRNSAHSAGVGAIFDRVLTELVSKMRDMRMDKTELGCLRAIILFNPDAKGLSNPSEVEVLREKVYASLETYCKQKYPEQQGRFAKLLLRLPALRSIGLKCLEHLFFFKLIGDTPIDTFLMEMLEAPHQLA
Retinoic acid receptor RXR-alpha (Homo sapiens), sequence (P19793 whole entry, looked up, the tested form may be a part): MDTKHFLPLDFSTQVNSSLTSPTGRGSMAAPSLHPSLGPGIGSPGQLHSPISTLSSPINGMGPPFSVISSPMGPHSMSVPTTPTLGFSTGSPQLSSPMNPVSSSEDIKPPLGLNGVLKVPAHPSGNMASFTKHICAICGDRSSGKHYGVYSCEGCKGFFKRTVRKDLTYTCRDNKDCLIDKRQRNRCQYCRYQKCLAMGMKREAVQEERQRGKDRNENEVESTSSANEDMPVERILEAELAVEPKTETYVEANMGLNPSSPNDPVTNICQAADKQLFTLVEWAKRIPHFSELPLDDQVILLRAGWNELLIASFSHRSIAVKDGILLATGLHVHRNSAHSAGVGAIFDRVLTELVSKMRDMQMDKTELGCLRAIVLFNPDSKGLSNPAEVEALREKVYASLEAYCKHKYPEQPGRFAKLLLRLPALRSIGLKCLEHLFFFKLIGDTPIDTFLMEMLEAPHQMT

In general, AC50 refers to the concentration at which the activity in the assay is half-maximal. Turning to `CC(C)(C)c1cc(C(C)(C)C)c(O)c(C(C)(C)C)c1`, the half-maximal activity concentration (AC50) in experiment [1] was 217 nM (active) and 1.04 µM (active); in [2], 18.6 nM (active) and 320 nM (active). In addition, the call in experiment [3], in [4], in [5], in [6], in [7] and in experiment [8] was inactive. Also, the result in experiment [9] and in experiment [10] was inactive.

Regarding `C=C(C)C(=O)OCCC(F)(F)C(F)(F)C(F)(F)C(F)(F)C(F)(F)C(F)(F)F`, the molecule was called inactive in [1], in experiment [2], in experiment [3], in experiment [4], in [5] and in experiment [6]. The outcome in experiment [7], in [8], in experiment [9] and in experiment [10] was inactive.

On to `CCCCCCCCC(=O)O`, for which the call in [1], in experiment [2], in experiment [4], in experiment [5], in [6] and in [7] was inactive. For the same molecule, the outcome in experiment [8], in [9] and in experiment [10] was inactive. Further, the AC50 in experiment [2] was 65.3 µM (active).

Regarding `COc1ccc([N+](=O)[O-])cc1N`, the outcome in experiment [1], in [3], in [4], in experiment [5], in experiment [6] and in experiment [7] was inactive. Besides, the result in [8], in experiment [9] and in experiment [10] was inactive.

With `CCCOc1sc(C(=O)N2CCC(c3cc(CN)ccc3F)CC2)c(C)c1Br`, the call in [1] and in [2] was inactive. In addition, the concentration at half-maximal activity (AC50) was 11.1 µM (active) in experiment [4]; 5.86 µM (active) in [5]; 7.57 µM (active) in experiment [6]; 9.52 µM (active) in experiment [7]; 7.77 µM (active) in experiment [8]; 8.8 µM (active) in experiment [9]. The AC50 in experiment [10] was 11.1 µM (active).

As to `O=[N+]([O-])c1ccc(O)cc1`, the outcome in experiment [4], in experiment [5], in experiment [6], in experiment [7], in experiment [8] and in experiment [9] was inactive. The result in experiment [10] was inactive.

For `CCCCC[C@H](O)CC(=O)CCc1ccc(O)c(OC)c1`, the result in [3] was inactive.

`CCCCOCCO`: the molecule was classed as inactive in experiment [3], in experiment [4], in [5], in experiment [6], in [7] and in [8]. The result in experiment [9] and in [10] was inactive.

`Cc1oc(-c2ccccc2)nc1CCOc1ccc(C[C@H](Nc2ccccc2C(=O)c2ccccc2)C(=O)O)cc1`: the outcome in experiment [1] was inactive. For the same molecule, the AC50 in experiment [4] is 31.1 µM (active); in experiment [5] it was 5.44 µM (active); in experiment [6], 32.5 µM (active); in experiment [7], 20 µM (active); in experiment [8], 28.5 µM (active); in experiment [9] it was 28.5 µM (active). The AC50 in experiment [10] is 36.8 µM (active).

In the case of `COCC(C)OCC(C)O` (stereo not given), the outcome in experiment [4], in [5], in [6], in [7], in experiment [8] and in experiment [9] was inactive. The result in [10] was inactive.

Regarding `O=C(OCCOCCOC(=O)c1ccccc1)c1ccccc1`, the molecule was called inactive in experiment [3], in experiment [4], in experiment [5], in experiment [6], in [7] and in [8]. Also, the outcome in experiment [9] and in experiment [10] was inactive.

Take `CC#C[C@]1(O)CC[C@H]2[C@@H]3CCC4=CC(=O)CCC4=C3[C@@H](c3ccc(N(C)C)cc3)C[C@@]21C`: the result in experiment [1] and in experiment [3] was inactive. Further, the AC50 in experiment [4] is 29.3 µM (active); in experiment [5], 32.1 µM (active); in experiment [6], 36.3 µM (active); in experiment [7], 20 µM (active); in experiment [8], 37.7 µM (active); in experiment [9], 31.1 µM (active). Besides, the concentration at half-maximal activity (AC50) in [10] is 38.3 µM (active).

With `CC(O)CO` (stereo not given), the molecule was classed as inactive in experiment [1], in experiment [4], in [5], in experiment [6], in [7] and in experiment [8]. In addition, the outcome in [9] and in experiment [10] was inactive.

On to `COCC(C)O` (stereo not given), for which the outcome in experiment [2], in experiment [3], in experiment [4], in experiment [5], in [6] and in experiment [7] was inactive. The result in experiment [8], in experiment [9] and in experiment [10] was inactive.

`CCOC(=O)CC(O)(CC(=O)OCC)C(=O)OCC`: the call in [1], in [4], in experiment [5], in experiment [6], in experiment [7] and in experiment [8] was inactive. The result in [9] and in [10] was inactive.

Take `Cc1cc(C)c(O)c(C)c1`: the call in experiment [2], in experiment [4], in experiment [5], in experiment [6], in experiment [7] and in [8] was inactive. Besides, the result in experiment [9] and in experiment [10] was inactive.

For the molecule `CCCCCCC(=O)O`, the molecule was classed as inactive in experiment [1], in experiment [3], in [4], in experiment [5], in [6] and in [7]. Also, the outcome in experiment [8], in [9] and in experiment [10] was inactive.

For the molecule `CC(=O)NC1(c2cccc(F)c2)CCN(CC[C@@]2(c3ccc(Cl)c(Cl)c3)CN(c3ccccc3)C(=O)CO2)CC1`, the AC50 in experiment [1] was 49.7 µM (active); in experiment [3], 59.9 µM (active); in [4], 30.7 µM (active); in experiment [6] it was 23.5 µM (active); in experiment [8], 24.9 µM (active); in experiment [9], 17.8 µM (active). In addition, the result in [5], in experiment [7] and in [10] was inactive.

With `NC(=O)N(O)[C@@H]1C=C[C@H](Oc2cccc(Oc3ccc(F)cc3)c2)C1`, the molecule was classed as inactive in [2], in experiment [4], in experiment [5], in experiment [6], in experiment [7] and in experiment [8]. Also, the outcome in experiment [9] and in [10] was inactive.
